{"source": "PubChem BioAssay AID1063", "about": "(University of Pittsburgh Molecular Library Screening Center, 2008)", "note": "Among all 200,000 compounds or so, about 18,000 (9%) were called active. Cut-off read from the data, not from the text of the source: active = inhibition above about 50%; inactive = the rest. The list comes from a sample in which actives are over-represented; it also holds similar structures and randomly drawn compounds."}
{"test": "antileishmanial activity against promastigotes – primary screen (AID 1063);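 note: promastigotes grown with compound for 44 hours at 28 °C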", "details": "Leishmania major promastigotes, resazurin fluorescence viability; at 10 µM; stronger effect = higher value"}
{"smiles": "O=C1CN(C(=O)COC(=O)c2cnc(Cl)c(Cl)c2)c2ccccc2N1", "inhibition": "-5.42% (inactive)"}
{"smiles": "CC(C)C1Nc2c(C(=O)O)cccc2C(Nc2ccccc2C(=O)O)C1(C)C", "note": "(stereo unspecified)", "inhibition": "0.14% (inactive)"}
{"smiles": "CC1CCCN(CC(O)COCc2ccccc2)C1", "note": "(stereo unspecified)", "inhibition": "11% (inactive)"}
{"smiles": "O=C(NCc1ccccc1)C1=C[C@H](C2CC2)C[C@H](OCc2ccc(CO)cc2)O1", "inhibition": "6.42% (inactive)"}
{"smiles": "O=C(NCc1ccco1)c1ccc(NS(=O)(=O)c2cccc([N+](=O)[O-])c2)cc1", "inhibition": "-9.32% (inactive)"}
{"smiles": "COCCNC(=S)N1CCC(NC(=O)C23CC4CC(CC(C4)C2)C3)CC1", "inhibition": "73.8% (active)"}
{"smiles": "COc1ccc(S(=O)(=O)N2CCC(C(=O)N3CCOCC3)CC2)cc1OC", "inhibition": "-6.25% (inactive)"}
{"smiles": "CCOC(=O)c1ccc(NC(=O)CSc2nnc(COc3ccccc3OC)n2C)cc1", "inhibition": "89% (active)"}
{"smiles": "Cn1c(=O)c2c(ncn2CCc2ccccc2)n(C)c1=O", "inhibition": "-0.5% (inactive)"}
{"smiles": "Cc1ncn(C23CC4CC(CC(O)(C4)C2)C3)n1", "inhibition": "-5.82% (inactive)"}
{"smiles": "Cc1ccn2cc(C(=O)NC3CCN(Cc4ccccc4)CC3)nc2c1", "inhibition": "4.6% (inactive)"}
{"smiles": "CCC(C)(C(=O)Nc1ccccc1C)N(C(=O)CNC(C)=O)c1ccc(C)cc1", "note": "(stereo unspecified)", "inhibition": "-4.62% (inactive)"}
{"smiles": "CCCCc1nc(NCCN)c(C#N)c2c1CSC(C)(C)C2", "inhibition": "100% (active)"}
{"smiles": "FC(F)Oc1ccc(NC(=S)NCc2ccco2)cc1Cl", "inhibition": "12.2% (inactive)"}
{"smiles": "CNC(=O)c1[nH]cnc1C(=O)N[C@@H](CC(C)C)C(=O)OCc1ccccc1", "inhibition": "0.78% (inactive)"}
{"smiles": "CC1CN(S(=O)(=O)c2ccc(C(=O)Nc3sccc3C(N)=O)cc2)CC(C)O1", "note": "(stereo unspecified)", "inhibition": "6.76% (inactive)"}
{"smiles": "Cn1c(=O)n(C)c2cc(NS(=O)(=O)c3ccc(F)cc3)ccc21", "inhibition": "4.59% (inactive)"}
{"smiles": "CCOCCCNC(=S)N1CCC(NC(=O)C2CCCCC2)CC1", "inhibition": "-5.68% (inactive)"}
{"smiles": "CCOC(=O)NNC(=O)c1ccc(Cl)cc1", "inhibition": "-5.24% (inactive)"}
{"smiles": "CC1=NNC(=O)C1CCC(=O)N/N=C\\c1ccc(Cl)c(Cl)c1", "note": "(stereo unspecified)", "inhibition": "-3.71% (inactive)"}
{"smiles": "Cc1nnsc1C(=O)N/N=C/c1cccc(C(F)(F)F)c1", "inhibition": "12.3% (inactive)"}
{"smiles": "CC1COc2ccccc2N1S(=O)(=O)c1ccccc1", "note": "(stereo unspecified)", "inhibition": "15.8% (inactive)"}
{"smiles": "CC1=CC2=NC(=O)CC(C)(C(=O)N(CC(=O)NC(C)(C)C)Cc3ccccc3)N2C=C1", "note": "(stereo unspecified)", "inhibition": "-6.31% (inactive)"}
{"smiles": "CC(C)(C)NC(=O)C(=O)NCc1ccncc1", "inhibition": "77.7% (active)"}
{"smiles": "O=S(=O)(Nc1ncccn1)c1ccc(NS(=O)(=O)c2cccc(Cl)c2Cl)cc1", "inhibition": "-9.09% (inactive)"}
{"smiles": "O=C(O)COc1ccc(/C=N/O)cc1Br", "inhibition": "-4.34% (inactive)"}
{"smiles": "CC(C)OCCCNC(=O)c1ccc(C2SCC(=O)N2Cc2ccco2)cc1", "note": "(stereo unspecified)", "inhibition": "-3.9% (inactive)"}
{"smiles": "CCOc1ccccc1C(=O)NCc1ccco1", "inhibition": "-8.32% (inactive)"}
{"smiles": "Cc1nc(N=C(N)N)nc2c(C)cccc12", "inhibition": "99.5% (active)"}
{"smiles": "Cc1ccc(S(=O)(=O)N2CCN(C(=O)c3cccs3)CC2)cc1", "inhibition": "-4.13% (inactive)"}
{"smiles": "CC(=O)N1c2ccccc2N(Cc2ccc([N+](=O)[O-])cc2)C(=O)C1(C)C", "inhibition": "51.9% (active)"}
{"smiles": "Cc1ccc(SCCC(=O)NC(C(C)C)C(C)C)cc1", "inhibition": "59.5% (active)"}
{"smiles": "Cc1cc(C)c(NC(=O)c2oc3ccccc3c2COc2ccccc2)c(C)c1", "inhibition": "62.7% (active)"}
{"smiles": "COC(=O)N/N=C/c1ccc(/C=N/NC(=O)OC)cc1", "inhibition": "-5.23% (inactive)"}
{"smiles": "O=C(CSc1ccc(-c2cccs2)nn1)Nc1ccccc1F", "inhibition": "10.6% (inactive)"}
{"smiles": "CN1CCC(=NNC(=O)CN(c2cccc(Cl)c2)S(C)(=O)=O)CC1", "inhibition": "-4.77% (inactive)"}
{"smiles": "Fc1cccc(CSc2nnc3ccc(-c4ccncc4)nn23)c1", "inhibition": "10.7% (inactive)"}
{"smiles": "CS(=O)(=O)N(Cc1ccccc1Cl)c1ccc(C(=O)NCc2cccnc2)cc1", "inhibition": "1.77% (inactive)"}
{"smiles": "Cc1nnc(-c2ccc(Oc3ccc(C)c(C)c3)c([N+](=O)[O-])c2)o1", "inhibition": "64.6% (active)"}
{"smiles": "O=C(C1CCCO1)N(c1ccc(F)cc1)C1C=CS(=O)(=O)C1", "note": "(stereo unspecified)", "inhibition": "-5.34% (inactive)"}
{"smiles": "OC(COc1cccc2ccccc12)CN1CCN(c2ccccn2)CC1", "note": "(stereo unspecified)", "inhibition": "-1.28% (inactive)"}
{"smiles": "COc1ccccc1N1CCN(CC(=O)NCCc2ccc(S(N)(=O)=O)cc2)CC1", "inhibition": "-5.9% (inactive)"}
{"smiles": "COC(=O)c1cc(Cl)c(NC(=O)c2ccco2)cc1OC", "inhibition": "8.8% (inactive)"}
{"smiles": "CCN1C(=O)/C(=c2\\s/c(=C3\\Sc4ccccc4N3C)c(=O)n2C)N(C)C1=S", "inhibition": "-4.84% (inactive)"}
{"smiles": "O=C(Oc1ccc([N+](=O)[O-])cc1)c1ccc(Cl)c(S(=O)(=O)N2CCCCC2)c1", "inhibition": "56.8% (active)"}
{"smiles": "CC(=O)Cn1ncc(N2CCOCC2)c(Br)c1=O", "inhibition": "5.25% (inactive)"}
{"smiles": "Cc1c(Cc2ccccc2)c(=O)oc2cc(OCC(N)=O)ccc12", "inhibition": "-6.96% (inactive)"}
{"smiles": "Cc1ccc(C(C)C)cc1OCCN1CCCC1", "inhibition": "92.5% (active)"}
{"smiles": "CCc1ccc(NC(=O)N2CCN(c3ccccc3)CC2)cc1", "inhibition": "25.5% (inactive)"}
{"smiles": "COc1ccccc1NC(=O)/C=C/C(=O)O", "inhibition": "-7.02% (inactive)"}
{"smiles": "CCCCc1nc2ccccc2c(NC(=O)CN2CCN(C)CC2)c1CCC", "inhibition": "32.8% (inactive)"}
{"smiles": "CCOc1ccccc1Oc1cn[nH]c1-c1ccc(OC)cc1O", "inhibition": "50.6% (active)"}
{"smiles": "COc1ccc(-c2ccc(CCC(=O)O)n2-c2ccc(O)cc2)cc1", "inhibition": "-1.18% (inactive)"}
{"smiles": "Cc1ccc(N(C(=O)c2ccc(S(=O)(=O)N(C)C)cc2)C2C=CS(=O)(=O)C2)cc1", "note": "(stereo unspecified)", "inhibition": "5.35% (inactive)"}
{"smiles": "COC(=O)c1cc2n(n1)CCCNC2=O", "inhibition": "-4.96% (inactive)"}
{"smiles": "O=C(NCc1nnc(SCC(=O)N2CCCc3ccccc32)o1)c1ccccc1F", "inhibition": "-5.95% (inactive)"}
{"smiles": "CC(C(=O)NC1CCCC1)N(c1ccc(Oc2ccccc2)cc1)S(C)(=O)=O", "note": "(stereo unspecified)", "inhibition": "29.4% (inactive)"}
{"smiles": "Clc1ccc(-c2nnc(-c3ccccc3)nc2N2CCSCC2)cc1", "inhibition": "58.6% (active)"}
{"smiles": "CCCCCCCC1(C)NC(=O)N(CC(=O)Nc2cc(C)on2)C1=O", "note": "(stereo unspecified)", "inhibition": "20.5% (inactive)"}
{"smiles": "COc1ccccc1NC(=O)C[n+]1ccccc1", "inhibition": "-3.72% (inactive)"}
{"smiles": "COc1ccc([N+](=O)[O-])cc1C1NN=C(c2cccc3ccccc23)S1", "note": "(stereo unspecified)", "inhibition": "-6.23% (inactive)"}
{"smiles": "O=C(c1ccc(Cl)c([N+](=O)[O-])c1)N1CCN(c2ccccc2)CC1", "inhibition": "-0.23% (inactive)"}
{"smiles": "O=C(c1ccncc1)N1CCN(c2ccc3ccccc3n2)CC1", "inhibition": "-1.56% (inactive)"}
{"smiles": "COc1cc2c(cc1OC)C(c1ccc(C)o1)CC(=O)N2", "note": "(stereo unspecified)", "inhibition": "-5.73% (inactive)"}
{"smiles": "COC(=O)C(C(=O)Nc1cccc(Cl)c1C)C1CCCC1", "note": "(stereo unspecified)", "inhibition": "-0.21% (inactive)"}
{"smiles": "O=C(O)CCCCCNc1ncnc2ccc(Br)cc12", "inhibition": "-1.72% (inactive)"}
{"smiles": "CC(OC(=O)c1ccccc1OCc1ccc(Cl)cc1)C(N)=O", "note": "(stereo unspecified)", "inhibition": "10.8% (inactive)"}
{"smiles": "O=C(CCC1CCCN(Cc2ccc(O)c(Cl)c2)C1)NCc1ccccc1F", "note": "(stereo unspecified)", "inhibition": "45.2% (inactive)"}
{"smiles": "COc1ccc(C(=O)C2CCCN(C(=O)c3cc4nc(C)cc(C)n4n3)C2)cc1F", "note": "(stereo unspecified)", "inhibition": "57.3% (active)"}
{"smiles": "O=C(N/N=C/c1cc2c(cc1Br)OCO2)C1COc2ccccc2O1", "note": "(stereo unspecified)", "inhibition": "38% (inactive)"}
{"smiles": "S=C(Nc1cccc(Br)c1)N1CCn2cccc2C1c1cccnc1", "note": "(stereo unspecified)", "inhibition": "91.2% (active)"}
{"smiles": "Cc1ccc(Cl)cc1-c1ccc(/C=N/n2cnnc2)o1", "inhibition": "64.2% (active)"}
{"smiles": "CCOc1ccc(CN2CCCN(C)CC2)cc1", "inhibition": "54.1% (active)"}
{"smiles": "COc1ccc(C(C(=O)NC2CCCCC2)N(C(=O)CCl)c2ccccc2Cl)cc1", "note": "(stereo unspecified)", "inhibition": "-1.95% (inactive)"}
{"smiles": "CN1CCN(CCCNC(=O)c2cc3c(=O)oc4ccccc4c3s2)CC1", "inhibition": "0.79% (inactive)"}
{"smiles": "C/[N+]([O-])=C\\c1ccc([N+](=O)[O-])o1", "inhibition": "98.5% (active)"}
{"smiles": "O=C(Nc1ccc2oc(-c3ccc4ccccc4c3)nc2c1)c1cccs1", "inhibition": "-1.1% (inactive)"}
{"smiles": "Cc1c(C(=O)CN2CCOCC2)[nH]c2ccccc12", "inhibition": "-3.24% (inactive)"}
{"smiles": "CCC(=O)NC(=Nc1nc2ccccc2s1)NC(=O)CC", "inhibition": "8.31% (inactive)"}
{"smiles": "CN1CCN(CC(O)COCc2ccc3c(c2)OCO3)CC1", "note": "(stereo unspecified)", "inhibition": "-2.38% (inactive)"}
{"smiles": "O=S(=O)(Nc1cc(S(=O)(=O)N2CCOCC2)ccc1N1CCCC1)c1cccs1", "inhibition": "-3.24% (inactive)"}
{"smiles": "COc1ccc(C(=O)Nc2ccc(-n3nncc3C(C)(C)C)cc2)cc1", "inhibition": "-0.36% (inactive)"}
{"smiles": "O=C(CCc1ccccc1)NCc1cccnc1", "inhibition": "-1.64% (inactive)"}
{"smiles": "COc1ccc(C(=O)CN(C(=O)c2ccc(Cl)cc2)N2C(=O)c3ccccc3C2=O)cc1", "inhibition": "-4.51% (inactive)"}
{"smiles": "CN(c1ccccc1)S(=O)(=O)c1ccc(Cl)c(C(=O)OCC(N)=O)c1", "inhibition": "-0.01% (inactive)"}
{"smiles": "COc1cc2sc(C)nc2cc1C", "inhibition": "-0.96% (inactive)"}
{"smiles": "Cc1cc(C)nc(NS(=O)(=O)c2ccc(N/C=C\\C(=O)c3cccs3)cc2)n1", "inhibition": "4.34% (inactive)"}
{"smiles": "COCc1c(C(=O)N/N=C/C2CC=CCC2)nnn1-c1nonc1N", "note": "(stereo unspecified)", "inhibition": "-6.32% (inactive)"}
{"smiles": "COc1cccc(CC(=O)N2CCCC(CCC(=O)N3CCN(c4ccccn4)CC3)C2)c1", "note": "(stereo unspecified)", "inhibition": "8.58% (inactive)"}
{"smiles": "Cc1cc(OC(=O)c2ccccc2Cl)ccc1N1C(=O)CCC1=O", "inhibition": "-6.74% (inactive)"}
{"smiles": "COC(=O)c1ccc(NC(=S)Nc2cccc(C)n2)cc1", "inhibition": "1.93% (inactive)"}
{"smiles": "O=C(CSCc1ccc([N+](=O)[O-])cc1)NCCSCc1ccccc1", "inhibition": "12.9% (inactive)"}
{"smiles": "N#CC1=C(SCc2ccc(C#N)cc2)N=C(N)C(c2nc(-c3ccccc3)cs2)C12CCCCC2", "note": "(stereo unspecified)", "inhibition": "98% (active)"}
{"smiles": "Cc1ccc(N(C(=O)c2ccc(CN3CCOCC3)o2)C(C(=O)NCCC(C)C)c2cccs2)c(C)c1", "note": "(stereo unspecified)", "inhibition": "90.9% (active)"}
{"smiles": "Cc1ccc(OCC(=O)NNC(=S)NCc2ccccc2)cc1", "inhibition": "-2.06% (inactive)"}
{"smiles": "C=CCNC(=S)N1CCN(CCN=Cc2c(C)[nH]n(-c3ccc([N+](=O)[O-])cc3)c2=O)CC1", "inhibition": "-7.1% (inactive)"}
